Measurements taken from PubChem BioAssay AID2289 (National Center for Advancing Translational Sciences (NCATS), 2010).
In all, about 340,000 compounds went through this assay and about 3,300 (0.97%) were called active. About 9% were inconclusive and are not listed. The call rests on the fitted dose curve; in most records, active means well fitted inhibition curve with a large enough effect; inconclusive means small, poorly fitted or top-dose-only effect, or effect the other way; inactive means flat fitted curve, though single readings scatter. The list shows a part of the results.

Assay: qHTS Assay for Modulators of miRNAs and/or Inhibitors of miR-21; further: nearly all actives have a fitted effect of over 55% in size
Conditions: HeLa miR-21-FLuc reporter, luciferase luminescence, 48 h; actives lower the signal
In short: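 Compounds were titrated across several concentrations (up to approximately 40 uM) and incubated 48 hours with HeLa miR-21-FLuc reporter cells (miR-21 target sequence downstream of FLuc, endogenous miR-21). Readout was firefly luciferase luminescence after lytic detection reagent.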
Potency means the concentration at half of the fitted maximal effect.

Potency, active:
Cn1cc([N+](=O)[O-])c(C(=O)Nc2ccc(-c3nc4ccccc4o3)cc2)n1 7.36 µM, COc1ccc(-c2coc3cc(O)cc(O)c3c2=O)cc1OC 13.1 µM, CC(=O)Nc1ccc(/C=N/Nc2nc3ccccc3s2)cc1 0.185 µM, O=C(NNC(=S)Nc1ccccc1)c1ccc2ncccc2c1 8.26 µM, COc1cccc(OCc2cc(C(=O)NCc3ccccn3)no2)c1 13.1 µM, COC(=O)c1ccc(-c2ccc(Cl)cc2)nc1C 1.47 µM, Clc1cccc(CSc2ncn(-c3ccccc3)n2)c1 16.5 µM, Cc1cc(N2CCOCC2)nc(SCC(=O)c2ccccc2)n1 13.1 µM, CN1CCSc2ccc(C(=O)Nc3ccc(Cl)cc3)cc21 1.04 µM, O=C(CNC(=O)c1ccccc1F)N/N=C/c1ccc2c(c1)OCO2 18.5 µM, Cc1ccc(C(=O)NCCc2c[nH]c3ccccc23)s1 5.21 µM, O=C(NCCc1ccccc1)c1cc(-c2ccco2)on1 3.29 µM, COc1ccc(/C=C2\Cc3ccccc3C2=O)cc1OC 14.7 µM, Brc1c(CSc2nc3ccccc3s2)nc2ncccn12 3.29 µM, CS(=O)c1ccccc1-c1nc(-c2ccc(Cl)cc2)no1 (configuration not stated) 6.56 µM, CCOc1ccccc1CNC(=O)c1cccc(NC(=O)c2nsc3ccccc23)c1 3.29 µM, c1ccc(NCC2OCc3ccccc3CO2)cc1 4.65 µM, CC(=O)c1cnc2cc(-c3ccc(C)cc3)nn2c1C 1.04 µM, COCC(=O)Nc1ccc(OCc2ccccc2)cc1 11.7 µM, O=C(CSc1nnc2sc3ccccc3n12)c1ccco1 16.5 µM, C[C@H](NS(=O)(=O)c1ccc(Cl)cc1)C(=O)OCC(=O)NC(=O)Nc1ccc2c(c1)OCCO2 13.1 µM, Cn1c(C(=O)N2CCc3ccccc3C2)cc2oc3ccccc3c21 10.4 µM, COc1ccc(C(=O)Nc2nc3ccccc3[nH]2)cc1OC 1.85 µM, CCN(CC)C(=O)c1sc2nc(-c3ccccc3)ccc2c1N 1.47 µM, CC(O)c1ccc(OCCN(C)c2ccccn2)cc1 (configuration not stated) 16.5 µM, S=C(N/N=C/c1ccc(Cl)cc1)N1CCOCC1 9.27 µM, CSc1nc2ccc(NC(=O)c3c(F)cccc3F)cc2s1 7.36 µM, CCOC(=O)c1sc2nc(-c3ccccc3)ccc2c1N 0.0927 µM, COc1c(O)cc2oc(-c3ccc(O)c(O)c3)cc(=O)c2c1O 5.21 µM, N=C1C(c2nc3ccccc3[nH]2)=C(O)CN1c1ccc(F)cc1 14.7 µM, COc1cccc(-c2ccc3c(N)c(C(=O)Nc4cc(F)ccc4F)sc3n2)c1 11.7 µM, COc1ccc(CNc2nc3ccccc3n2C)c(O)c1 1.17 µM, COc1cccc(C(=O)Nc2nnc(-c3ccccc3)s2)c1 0.826 µM, CC(=O)Nc1ccc(-c2nc3ccc(NC(C)=O)cc3o2)cc1 3.69 µM, Cc1ccc(N=c2sc(C)c(C)n2C)cc1 11.7 µM, Nc1nnc(-c2ccc(Cl)cc2Cl)s1 8.26 µM, Nc1ccc(SCc2nc3cccc4c3n2CCC4)cc1 14.7 µM, CCC(=O)NC(=S)Nc1ccc(-c2nc3ccccc3s2)cc1 0.293 µM, Cc1ccc(Nc2nc(N)c([N+](=O)[O-])c(NCc3ccco3)n2)cc1 18.5 µM, O=C(O)c1cc(N/N=C/c2cccnc2)ccc1Cl 14.7 µM, O=C(O)c1cnn(-c2nc(-c3ccc(Cl)c(Cl)c3)cs2)c1C(F)(F)F 5.21 µM, COc1ccc(-c2nc3c4ccccc4[nH]c(=O)n3n2)cc1 3.69 µM, CSc1ncccc1C(=O)OCC(=O)c1cc(C)n(CC2CCCO2)c1C (configuration not stated) 0.464 µM, C=CCN1C(=O)C(=O)N(Cc2nc3ccccc3s2)C1=O 11.7 µM, Cc1ccc(-n2nnc(-c3cccnc3Cl)n2)cc1 0.521 µM, CCOc1ccc(C2=NC(c3ccc(OC)cc3)=Nc3ccc(Cl)cc3N2)cc1 18.5 µM, c1ccc(Cc2nnc3sc(-c4ccc5c(c4)OCCO5)nn23)cc1 14.7 µM, CCN=C1S/C(=C\c2sccc2C)C(=O)N1CC 16.5 µM, COCCNC(=O)c1cc2oc3ccccc3c2n1C 14.7 µM, COc1ccc(C(=O)Nc2ccc(N3CCCC3)cc2)cc1OC 4.65 µM, C/C(=N\NC(=O)c1sccc1C)c1cccnc1 4.14 µM, N/C(=N\OC(=O)c1ccc(Cl)cc1)c1cccnc1 2.61 µM, O=C1CCC(=O)N1c1ccc(-c2nc3ccccc3s2)cc1 0.521 µM, COc1ccc(NC(=O)CCCn2c(=O)c3cccn3c3ccccc32)c(OC)c1 2.07 µM, Brc1ccc(-c2ncc3ccccn23)cc1 7.36 µM, CCc1c(C)sc(NC(=O)c2ccco2)c1C#N 11.7 µM, CCc1ccc2oc(C(=O)Nc3nonc3CC)c(C)c2c1 2.93 µM, O=C(Nc1ccc(-c2nc3cc(Cl)ccc3o2)cc1)C1CCCO1 (configuration not stated) 0.656 µM, O=C(NNc1nc2cc3c(cc2s1)OCO3)c1ccccc1 13.1 µM, COc1c(O)cc2oc(-c3ccc(O)cc3)cc(=O)c2c1O 2.33 µM, Cc1c2ccccc2nc2c(F)c(NC(C)C)c(F)c(F)c12 16.5 µM, Fc1ccc(-n2c(-c3ccc4c(c3)OCO4)n[nH]c2=S)cc1Cl 16.5 µM, CN(N=Nc1ccc([N+](=O)[O-])cc1)c1ccccc1 4.14 µM, Cc1ccc2scc(N3CCCC(C)C3)c(=O)c2c1 (configuration not stated) 6.56 µM, CCSc1cc(C)nc2c(-c3ccccc3)cnn12 0.656 µM, CC(C)CSc1nnc2c3ccccc3n(C)c2n1 1.31 µM, Cn1c(SCc2c(F)cccc2Cl)nnc1-c1cccs1 6.56 µM
